Source: PubChem BioAssay
The list is not random: actives were taken first. Their share in the collection is about 0.96%.
TRPML1 ag: qHTS for Agonists of the Human Mucolipin Transient Receptor Potential 1 (TRPML1). Mucolipin-1 (Homo sapiens), Q9GZU1. TRPML1-expressing cells, Ca2+ dye fluorescence, FDSS. activation, % (no concentration beside the values). 410,000 compounds, 0.12% hits; in the data active means activation above about 50%; inconclusive means mostly about 30% to 49%; further: 0% is about no effect
Target sequence (Q9GZU1 whole entry, looked up): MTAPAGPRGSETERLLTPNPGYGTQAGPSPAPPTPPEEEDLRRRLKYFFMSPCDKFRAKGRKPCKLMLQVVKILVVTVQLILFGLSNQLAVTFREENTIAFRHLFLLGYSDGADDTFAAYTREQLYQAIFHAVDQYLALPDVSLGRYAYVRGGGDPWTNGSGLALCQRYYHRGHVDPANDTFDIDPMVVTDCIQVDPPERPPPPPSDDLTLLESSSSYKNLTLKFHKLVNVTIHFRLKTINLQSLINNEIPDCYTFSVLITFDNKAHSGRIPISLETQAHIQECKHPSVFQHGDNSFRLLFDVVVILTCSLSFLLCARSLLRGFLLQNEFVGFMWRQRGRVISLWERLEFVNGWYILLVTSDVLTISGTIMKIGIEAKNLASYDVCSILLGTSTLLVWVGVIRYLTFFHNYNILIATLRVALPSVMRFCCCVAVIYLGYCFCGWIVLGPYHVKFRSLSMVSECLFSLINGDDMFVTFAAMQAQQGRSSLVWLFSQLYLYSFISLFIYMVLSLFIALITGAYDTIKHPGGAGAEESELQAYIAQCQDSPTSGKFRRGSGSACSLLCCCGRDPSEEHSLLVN
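Tetracycline-induced TRPML1-DL cells are seeded and incubated overnight before loading with a no-wash Ca2+ dye and quencher. Agonist activity is taken from the 110 s fluorescence read following compound pin-transfer on an FDSS, before EC80 54-4 challenge.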
TRHR agonist-1: qHTS for Small Molecule Agonists and Allosteric Enhancers of Human TRH Receptor: Primary Screen for Agonists; Thyrotropin-releasing hormone receptor (Homo sapiens), P34981; TRHR cells, calcium flux fluo-8, FDSS agonist mode; activation, % at 2 µM; 360,000 compounds, 0.18% hits; in the data active means activation above about 30%; further: 0% is about no effect
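Read-out: compound-evoked intracellular calcium rise in TRHR cells, fluo-8 dye, kinetic FDSS fluorescence at 1 s/cycle following a 10-cycle baseline. Cells cultured overnight before dye loading (30 min–1.5 h, RT).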
TRPV1 agonist: HTS Assay for Compounds that Act as Agonists of the Vanilloid Receptor 1; Transient receptor potential cation channel subfamily V member 1 (Homo sapiens), Q8NER1; TRPV1-expressing cells, Fluo-8 calcium influx, agonist mode; activation, % at 8.33 µM; 320,000 compounds, 0.19% hits; AID 540275, 2011; in the data active means activation above about 80%; inconclusive means between about 30% and that limit; further: 0% is about no effect
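Cells expressing TRPV1 were dye-loaded with Fluo-8 and read kinetically: 10 s baseline, 3 min after compound (agonist portion), then 2 min after EC20 capsaicin (allosteric enhancer portion). Calcium-bound dye fluorescence at 480/520 nm.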
TRHR enhancer-1: qHTS for Small Molecule Agonists and Allosteric Enhancers of Human TRH Receptor: Primary Screen for Enhancers; TRHR cells, fluo-8 calcium fluorescence, EC20 TRH enhancement; Thyrotropin-releasing hormone receptor (Homo sapiens), P34981; 360,000 compounds, 0.66% hits; enhancement, % at 2 µM; in the data active means enhancement above about 30%; further: 0% is about no effect
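TRHR-expressing cells loaded with fluo-8 calcium dye were read kinetically (ex 480/em 530) during compound addition, then stimulated with an EC20 of TRH (10 nM final). Enhancement of the Gq-mediated intracellular calcium response was scored.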
TRPV1 potentiator: HTS Assay for Compounds that Act as Potentiators of the Vanilloid Receptor 1; TRPV1-expressing cells, Fluo-8 calcium influx, capsaicin EC20 potentiation; potentiation, % at 8.33 µM; 320,000 compounds, 0.02% hits; in the data active means potentiation above about 80%; inconclusive means between about 30% and that limit; further: 0% is about no effect
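TRPV1-expressing cells were cultured overnight at 35.5C and loaded with Fluo-8 calcium dye for 40 to 90 min at room temperature. After a 10 s baseline, compound was added and calcium influx was read kinetically for 3 min (ex 480/em 520 nm).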
TRPML1 blocker: qHTS for Inhibitors of the Human Mucolipin Transient Receptor Potential 1 (TRPML1); Mucolipin-1 (Homo sapiens), Q9GZU1; TRPML1-inducible cells, Ca2+ dye fluorescence, FDSS; active compounds read low; inhibition of EC80 agonist-evoked calcium signal; activity change, negative = inhibition, % (test concentration not listed); 390,000 compounds, 0.02% hits; AID 624415, 2012; in the data active means activity change below about -50%; inconclusive means between about -30% and that limit;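 further: stimulus is agonist 54-4 at its EC80 concentration; on the % scale 0 is the no-effect control and ±100 the full control effect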
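Calcium fluorescence in TRPML1-DL cells induced overnight with Tet: a 110 s read after compound pin addition, then a 110 s antagonist read after challenge with 54-4 at 4 uM final (EC80).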
TRHR enhancer-2: qHTS for Small Molecule Agonists and Allosteric Enhancers of Human TRH Receptor: Confirmation Screen for Enhancers; shares compounds with TRHR enhancer-1; AID 493076, 2011; activity change, negative = inhibition, % at 46.1 µM; 970 tested, under 10 active; TRH receptor cell assay, enhancer confirmation qHTS;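 further: compound effect scored on response to added TRH at EC20 of 10 nM; 0% is about no effect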
TRHR agonist-2: qHTS for Small Molecule Agonists and Allosteric Enhancers of Human TRH Receptor: Confirmation Screen for Agonists; shares compounds with TRHR enhancer-1; TRHR-expressing cells, agonist activation read-out; Potency, µM (doses to about 46.1 µM), for inactives: at the highest dose activation, usual class: activators; 970 compounds, 8% hits; further: potency means the concentration at half of the fitted maximal effect; 0% is about no effect; nearly all actives have a fitted effect of over 75% in size
The depositor's hits bear a star; u = inconclusive; x = no result given. Unless noted, the call rests on the fitted dose curve; in most records, active means well fitted curve in the direction sought with a large enough effect; inconclusive means small, poorly fitted or top-dose-only effect, or another doubt; inactive means no such curve, though single readings can be large; an effect the other way counts as inactive or inconclusive.

SMILES	TRPML1 ag	TRHR agonist-1	TRPV1 agonist	TRHR enhancer-1	TRPV1 potentiator	TRPML1 blocker	TRHR enhancer-2	TRHR agonist-2
CCc1sc(-c2cc3cccc(OC)c3oc2=O)nc1-c1ccccc1	0	x	x	x	x	x	x	x
Cn1c(O)c(/C=N/NC(=O)c2cc3ccccc3cc2O)c2ccccc21	19	46*	6	3	17	19	0	13µM*
CC(=O)Oc1c(Sc2ccccc2[N+](=O)[O-])c(C)nn1C(C)(C)C	0	0	-1	58*	3	12	-7	u
COc1ccc(C(CNC(=O)c2ccc(Cl)c(NC(=O)c3cccs3)c2)N2CCCC2)cc1 (stereo not given)	0	1	3	60*	-10	3	-1	3%
O=C(/C=C/c1ccccc1)CC(O)(c1ccccc1)C(F)(F)F (stereo not given)	1	-1	14	-1	2	-6	x	x
COc1ccc(/C=C/C(=O)c2ccc(C(=O)/C=C/c3ccc(OC)c(OC)c3)cc2)cc1OC	5	9	5	-1	18	-1	x	x
O=C1CC(c2ccccc2)Sc2nc3ccccc3n21 (stereo not given)	2	-1	1	42*	1	-14	-10	1%
CCOc1ccc(-c2cc(C(=O)OC)nc3c2c(=O)n(C)c(=O)n3C)cc1	-1	0	0	43*	12	7	-6	0%
CC(=O)c1c(C)[nH]c(C(=O)COC(=O)COc2ccccc2F)c1C	1	-1	0	52*	5	-7	-1	0%
Cc1cc2[nH]c3c(=O)n(Cc4ccccc4F)ncc3c2s1	x	0	x	-6	x	x	x	x
CC(C)(C)OC(=O)NCC(=O)NNC(=O)c1nc2ccccc2[nH]1	x	1	x	2	x	x	x	x
O=S(=O)(c1ccc(Br)cc1)N1CCN(c2nc(-c3cccs3)nc3ccccc23)CC1	-1	x	x	x	x	x	x	x
Cc1ccc(/C=N/NC(=O)c2ccccc2OCc2cccc(Br)c2)o1	2	0	2	58*	13	-7	5	1%
CN1/C(=C\C(=S)NC(=O)c2ccc([N+](=O)[O-])cc2)C(C)(C)c2ccccc21	3	-1	-1	48*	2	12	-4	2%
OCCC1CN(Cc2cc3c(cc2Cl)OCO3)CCN1C1CCCC1 (stereo not given)	0	0	3	54*	4	11	0	5%
COc1ccc(-c2nc3ccc(NC(C)=O)cc3c(=O)n2Cc2cccc(Cl)c2)cc1COc1ccc(NC(C)=O)cc1	1	x	x	x	x	x	x	x
CCC1(C)Cc2c(sc3c2c(=O)n(C)c2nnc(SCCc4ccccc4)n32)CO1 (stereo not given)	0	0	4	65*	-2	-13	-9	0%
Cc1ccc(NC(=O)c2cnn3c2NC(=C2CC2)C=C3C(F)F)cc1	-1	x	x	x	x	x	x	x
O=C(Nc1ccccn1)N1CCOCC1	0	0	-1	48*	9	-4	-2	-1%
CCOc1ccc(NC(=O)c2ccncc2)cc1	0	0	23	7	-14	15	x	x
Cc1csc(NC(=O)CSc2ncnc3ccccc23)n1	1	0	2	-3	0	-2	x	x
CS(=O)(=O)c1ccc(C(=O)OCC(=O)Nc2ccc(OC(F)(F)F)cc2)cc1[N+](=O)[O-]	-1	x	x	x	x	x	x	x
CCOC(=O)/C(C#N)=C(C)/C=C1\Sc2ccccc2N1CC	52*	33*	12	-5	5	2	7	21µM*
O=S(=O)(c1ccc(F)cc1F)N1CCN(c2nc(-c3cccs3)nc3ccccc23)CC1	0	x	x	x	x	x	x	x
COC(=O)C(C(=O)OC)C(C(=O)OC)C(C(=O)OC)C(=O)OC	-1	0	-9	-1	13	-2	x	x
SMILES	TRPML1 ag	TRHR agonist-1	TRPV1 agonist	TRHR enhancer-1	TRPV1 potentiator	TRPML1 blocker	TRHR enhancer-2	TRHR agonist-2
CC(C)(C)OC(=O)Cc1nnc(-c2nc3ccccc3[nH]2)s1	x	1	x	0	x	x	x	x
COc1cccc(OC)c1-c1cc(CCCc2cc(-c3c(OC)cccc3OC)nc3ccccc23)c2ccccc2n1	2	x	x	x	x	x	x	x
CN(C)C(CNC(=O)c1ccc(C(=O)c2ccccc2)cc1)c1ccccc1 (stereo not given)	0	1	1	-2	-5	-8	x	x
Cc1ccc(NC(=O)CSc2nc3nc(C)c(Br)cc3[nH]2)cc1F	2	0	12	81*	23	-4	-8	0%
NC(=O)c1ccc(S(=O)(=O)N2CCSCC2)cc1	0	0	-4	-3	-12	-9	x	x
CCC(=O)c1c[nH]c(C(=O)NCc2cccs2)c1	0	0	-1	1	-1	-8	x	x
Cc1ccc(NC(=O)c2cc(S(=O)(=O)N3CCCC3)cn2C)cc1C	1	0	1	47*	-1	6	7	0%
CN(C)CCCN1C(=O)c2cccc3c(Br)ccc(c23)C1=O	3	7	2	-2	u	-1	x	x
COc1cccc(C(=O)NCC(=O)OCc2cc(=O)n3nc(C)sc3n2)c1	1	-1	x	6	x	-15	x	x
CNC(=O)C(=O)Nc1c(C)cc(C)cc1C	-1	-1	1	41*	13	13	1	6%
COC(=O)c1[nH]c2ccccc2c1NS(=O)(=O)c1ccc(F)c(C)c1	0	0	11	44*	-13	-3	-8	0%
Cc1nc(N2CCOCC2)nc(OC(C)C)c1[N+](=O)[O-]	5	0	4	58*	-1	-5	1	2%
Cc1ccc2nc(-c3ccc(NC(=O)COC(=O)c4cncc(Br)c4)cc3)sc2c1	2	0	1	44*	13	18	5	0%
Cc1ccc(/C(N)=N/OC(=O)C23CC4CC(CC(C4)C2)C3)cc1	3	0	1	1	4	-3	x	x
